A selection: hits, their analogues and other compounds. The true share with any hit is near 0.92%.
AGP1 TOR yeast – modulators of TOR pathway AGP1-GFP in S. cerevisiae. AID 2066. S. cerevisiae AGP1-GFP multiplex flow cytometry, 3 h; GFP as percent of DMSO wells. GFP response vs DMSO, % at 10 µM. actives 0.02% (n = 320,000);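 active = GFP response relative to DMSO above a set limit, near screen average plus 3 SD, cut at about 150% in these data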;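 note: median GFP channel fluorescence of the gated AGP1 strain per well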
CIT2 TOR yeast – yeast TOR pathway CIT2-GFP modulation | actives 0.065% (n = 320,000) | GFP response vs DMSO, % at 10 µM | S. cerevisiae CIT2-GFP strain, flow cytometry, 3 h; 100 means same as DMSO wells;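 active = GFP response relative to DMSO above a set limit, near the screen mean plus 3 SD, cut at about 150% in these data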;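 note: ratio of well median GFP fluorescence to mean of DMSO wells on the plate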
MEP2 TOR yeast – alters MEP2-GFP fluorescence in TOR pathway yeast screen; actives 0.51% (n = 330,000); GFP response vs DMSO, % at 10 µM; S. cerevisiae MEP2-GFP strain, flow cytometry GFP, 3 h; 100% = DMSO control level;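 active = GFP response versus DMSO above a set limit, roughly screen mean plus 3 SD, cut at about 180% in these data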;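 note: median GFP fluorescence of the barcode-gated MEP2-GFP cells per well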
RPL19A TOR yeast – modulators of TOR pathway RPL19A-GFP in S. cerevisiae | S. cerevisiae RPL19A-GFP strain, flow cytometry, 3 h; active compounds read low | percent response vs DMSO, % at 10 µM | actives 0.3% (n = 330,000);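 active = percent response vs DMSO below 50%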;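 note: median channel GFP fluorescence of the barcoded RPL19A-GFP strain; ratio of sample median GFP to plate DMSO average so 100% = DMSO; lower means less RPL19A-GFP as with rapamycin TOR inhibition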
LAP4 TOR yeast – yeast TOR pathway LAP4-GFP modulation | S. cerevisiae LAP4-GFP multiplex, flow cytometry GFP, 3 h; median GFP as percent of DMSO wells | GFP response vs DMSO, % at 10 µM | actives 0.34% (n = 320,000);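 active = GFP response vs DMSO above a set limit, about the screen mean plus 3 SD, cut at about 150% in these data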
LAP4 cherry2 – yeast LAP4-GFP modulation, second cherry pick; shares compounds with LAP4 TOR yeast; S. cerevisiae LAP4-GFP strain, flow cytometry GFP, 3 h; GFP response vs DMSO, % at 10 µM; actives 20% (n = 590);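 active = GFP signal as percent of the solvent control above about 150%, meaning raised reporter expression, limit read from the data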;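 note: ratio of well median GFP fluorescence to plate DMSO mean so 100% = DMSO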
MEP2-GFP pick2 – reconfirmed MEP2-GFP TOR pathway modulator in yeast | GFP response vs DMSO, % at 10 µM | S. cerevisiae MEP2-GFP strain, flow cytometry GFP, 3 h | shares compounds with LAP4 TOR yeast | actives 10% (n = 590);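 active = GFP signal above 150% of the solvent control wells, that is a rise of more than half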;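 note: median channel GFP fluorescence of all gated yeast cells per well; ratio of median GFP to plate DMSO average so 100% = DMSO level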
RPL19A-GFP pick2 – second confirmation of modulators of TOR reporter RPL19A-GFP in yeast; shares compounds with LAP4 TOR yeast; S. cerevisiae RPL19A-GFP strain, flow cytometry GFP, 3 h; active compounds read low; 100% means same as DMSO wells; GFP response vs DMSO, % at 10 µM; actives 3% (n = 590);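 active = under 65% GFP response relative to DMSO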;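 note: median GFP channel fluorescence per well over the all cells gate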
CIT2-GFP pick2 – second confirmation of modulators of TOR reporter CIT2-GFP in yeast; shares compounds with LAP4 TOR yeast; S. cerevisiae CIT2-GFP strain, flow cytometry GFP, 3 h; DMSO control wells read 100%; AID 2624; actives 8% (n = 590); GFP response vs DMSO, % at 10 µM;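 active = GFP response vs DMSO above about 150%, limit read from the data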;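 note: median green fluorescence per well over all gated yeast cells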
AGP1-GFP pick2 – reconfirmed modulator of AGP1-GFP TOR reporter in yeast | shares compounds with LAP4 TOR yeast | S. cerevisiae AGP1-GFP strain, flow cytometry GFP, 3 h | percent response vs DMSO, % at 10 µM | 590 tested, under 10 active;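 active = over 150 percent of DMSO response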;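 note: median GFP channel fluorescence over all cells without mother daughter split; sample median GFP divided by mean DMSO control so 100% equals DMSO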
Yeast autofluor – yeast s288c autofluorescence artifact, counter-screen. S. cerevisiae s288c, 520 nm autofluorescence, flow cytometry, 3 h; active compounds read high; zero means same as solvent-only cells. 610 tested, under 10 active. fluorescence change (kMESF span) at 33 µM. shares compounds with LAP4 TOR yeast. AID 2757;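 active = fluorescence span over the dose series, or activity score, above about 33, limit read from the data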
An asterisk follows results filed as active; ? = inconclusive; / = no result given; [ ] = dose if it differs, or a comment.

SMILES	AGP1 TOR yeast	CIT2 TOR yeast	MEP2 TOR yeast	RPL19A TOR yeast	LAP4 TOR yeast	LAP4 cherry2	MEP2-GFP pick2	RPL19A-GFP pick2	CIT2-GFP pick2	AGP1-GFP pick2	Yeast autofluor
O=C(O)c1nn(-c2ccccc2C(F)(F)F)cc1O	99	105	93	98	95	/	/	/	/	/	/
N=c1c(C(=O)NCc2ccc3c(c2)OCO3)cc2c(=O)n3ccccc3nc2n1CC1CCCO1 (stereo unspecified)	96	102	101	97	92	/	/	/	/	/	/
CCCN1CCc2c(sc(NC(=S)NC(=O)c3ccccc3)c2C#N)C1	100	157*	129	112	139	/	/	/	/	/	1.6
CC(=O)NN1C(=O)/C(=C/c2ccc(Br)o2)SC1=S	104	135	187*	105	120	/	/	/	/	/	11
COc1cc2c(C(=O)N3CCN(c4cccc(Cl)c4)CC3)cn(CC(C)C)c(=O)c2cc1OC	101	109	99	99	100	/	/	/	/	/	/
O=[N+]([O-])c1ccc(Sc2nc3ccccc3o2)c([N+](=O)[O-])c1	98	107	98	102	165*	/	/	/	/	/	0.51
Cc1ccc(S(=O)(=O)N(C)c2c(C)ccc(S(=O)(=O)NC(C)(C)C)c2C)cc1	100	96	103	94	100	/	/	/	/	/	/
Cc1c2ccccc2nc2c(F)c(N(C)C)c(F)c(F)c12	93	96	88	100	96	/	/	/	/	/	/
CN(C)c1ccc(N=Cc2nc(-c3ccccc3)oc2OC(=O)c2ccccc2)cc1	98	108	105	102	98	/	/	/	/	/	0.61
Cc1ccccc1-c1nc2cc(NC(=O)C3CC3)ccc2o1	89	82	101	99	108	/	/	/	/	/	/
Cc1[nH][nH]c(=O)c1C(c1ccc(-c2ccc(Cl)c(Cl)c2)o1)c1c(C)[nH][nH]c1=O	85	102	96	94	217*	/	/	/	/	/	-1.4
CC[C@]1(c2ccccc2C)ON(c2ccccc2C(F)(F)F)C1=O	98	103	95	94	104	101	98	104	107	98	-0.1
CCOC(=O)CSC1=NC(=O)/C(=C/c2ccc(OC)cc2)S1	93	75	96	94	152*	/	/	/	/	/	2.3
COC(=O)CC1C(=O)NCCN1C(=O)c1cc([N+](=O)[O-])ccc1Cl (stereo unspecified)	109	115	108	110	85	/	/	/	/	/	/
N=c1c(C(=O)NCc2ccc(F)cc2)cc2c(=O)n3ccccc3nc2n1Cc1cccnc1	99	101	106	99	109	/	/	/	/	/	/
Cc1ccc(OCC(=O)OCC(=O)NC2CCCC2)cc1C	96	96	97	96	98	/	/	/	/	/	/
CN(C)S(=O)(=O)c1cccc(C(=O)Nc2ccccc2C(=O)NC2CC2)c1	115	93	109	92	152*	104	105	100	102	98	/
O=[N+]([O-])c1ccc(O)c(/C=N/Nc2ccccn2)c1	92	133	122	66	237*	284*	180*	90	131	97	2.3
O=C(O)c1c[nH]c2ccc(S(=O)(=O)N3CCOCC3)cc12	?	?	252*[may fluoresce violet]	15*[may fluoresce violet]	79	/	/	/	/	/	/
